S-ASM inh: Inhibitors of Secretory Acid Sphingomyelinase (S-ASM): qHTS. Sphingomyelin phosphodiesterase (Homo sapiens), P17405. placental ASM, HMU-PC fluorogenic substrate, 60 min. Potency, µM (doses to about 57.5 µM), for inactives: at the top dose activity change, negative = inhibition, most hits filed as inhibitors. 340,000 compounds, 0.006% hits; note: potency is the fitted concentration of half-maximal effect
Target sequence (P17405 47-631 limits assumed): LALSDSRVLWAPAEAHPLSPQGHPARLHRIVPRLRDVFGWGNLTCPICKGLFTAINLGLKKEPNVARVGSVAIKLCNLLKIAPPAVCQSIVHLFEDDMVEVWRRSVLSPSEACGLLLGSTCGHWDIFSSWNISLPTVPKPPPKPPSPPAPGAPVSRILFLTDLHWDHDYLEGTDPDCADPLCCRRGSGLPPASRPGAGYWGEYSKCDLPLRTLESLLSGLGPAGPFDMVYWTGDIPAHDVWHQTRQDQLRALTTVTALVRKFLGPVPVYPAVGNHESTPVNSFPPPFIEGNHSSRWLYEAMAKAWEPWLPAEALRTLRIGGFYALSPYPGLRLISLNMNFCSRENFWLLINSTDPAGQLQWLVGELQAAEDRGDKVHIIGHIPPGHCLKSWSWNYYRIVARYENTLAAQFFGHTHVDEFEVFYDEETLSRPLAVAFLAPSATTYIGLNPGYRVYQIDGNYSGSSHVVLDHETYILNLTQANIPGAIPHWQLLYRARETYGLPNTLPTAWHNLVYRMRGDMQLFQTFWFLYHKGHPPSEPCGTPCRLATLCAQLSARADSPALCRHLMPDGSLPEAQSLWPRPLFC
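Steps: dispense placental human ASM, pin compound, wait 10 min at room temperature, add HMU-PC0 substrate at 9 uM final, incubate 60 min at 37 °C, add stop solution raising pH to 10, read fluorescence.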
IL1B secr inh: qHTS for Inhibitors of Inflammasome Signaling: IL-1-beta AlphaLISA Primary Screen; activity change, % at 57.5 µM; THP-1 LPS/ATP IL-1B secretion, AlphaLISA, 16 h; active compounds read low; 360,000 compounds, 4.7% hits; in the data active = activity change below about -50%; inconclusive = mostly about -30% to -49%; note: % is set by controls: 0 for no effect and ±100 for the full control effect
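Secreted IL-1B measured by AlphaLISA bead assay after 16 h compound exposure of THP-1 cells; compounds (final up to 57.5 uM) added 1 h before LPS (250 ng/mL) and ATP (1.25 mM) stimulation; lower signal means less secretion.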
DT40 TDP1 no CPT: qHTS for Inhibitors of human tyrosyl-DNA phosphodiesterase 1 (TDP1): qHTS in cells in absence of CPT. DT40 Tdp1-/- hTDP1 cells, no CPT, ATP luminescence, 48 h. Potency, µM (doses to about 46.2 µM), without a hit: at the highest dose activity change, negative = growth inhibition, hits mostly inhibitors. 420,000 compounds, 15% hits. AID 686978, 2013; note: potency is the fitted concentration of half-maximal effect; % is set by controls: 0 for no effect and ±100 for the full control effect; nearly all actives have a fitted effect of over 55% in size
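Camptothecin absent (DMSO only). Human TDP1-complemented DT40 knockout cells, 400 cells/well, 37 °C for minimum 48 hr; ATP measured via CellTiter-Glo, 30 min dark incubation, luminescence.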
HepG2 tox-1: qHTS for Inhibitors of TGF-b: Cytotox Counterscreen; HepG2 CAGA-GFP viability, ATP luminescence, 18 h; Potency, µM (doses to about 46.1 µM), inactives show at the top dose activity change, negative = cytotoxicity, usual class: cytotoxic; 410,000 compounds, 0.76% hits; AID 588856, 2011; note: potency is the fitted concentration of half-maximal effect
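CellTiter-Glo luminescence gave cytotoxicity after 18 hours at 37 degrees C. The cells were HepG2 CAGA-GFP in 1% FBS DMEM, stimulated with 500 pg/mL TGF-beta after compound addition. %Activity was normalised to no-cell wells (complete cell-killing) and DMSO (no toxicity), and curves were fitted and classified.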
TGFb inhibitor: qHTS for Inhibitors of TGF-b; HepG2 CAGA-GFP TGF-b/SMAD3 reporter, GFP fluorescence, 18 h; TGF-beta stimulated, 500 pg/mL final; Potency, µM (top dose mostly 46.1 µM), for inactives: top-dose activity, negative = inhibition, usual class: inhibitors; 410,000 compounds, 1.2% hits; note: potency is the fitted concentration of half-maximal effect; % is set by controls: 0 for no effect and ±100 for the full control effect; nearly all actives have a fitted effect of over 65% in size
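Smad-responsive CAGA-GFP expression was quantified in HEPG2 cells exposed to compounds and 500 pg/mL final TGF-beta for 18 h at 37 degrees C; unstimulated wells defined full inhibition.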
TDP1 cell CPT: qHTS for Inhibitors of human tyrosyl-DNA phosphodiesterase 1 (TDP1): qHTS in cells in presence of CPT; AID 686979, 2013; chicken DT40 Tdp1-/-;hTDP1 cells + 20 nM CPT, ATP luminescence, 48 h; Potency, µM (titrated, usually from 46.2 µM), without a hit: at the top dose activity change, negative = growth inhibition, hits mostly inhibitors; 420,000 compounds, 12% hits; note: potency is the fitted concentration of half-maximal effect; % is set by controls: 0 for no effect and ±100 for the full control effect; nearly all actives have a fitted effect of over 55% in size
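Chicken DT40 Tdp1-/- cells stably complemented with human TDP1 were seeded at 400 cells/well in medium containing 20 nM camptothecin, exposed to pin-transferred compounds, and grown at 37 °C for at least 48 hr. Viability was read as ATP luminescence.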
TGFb CAGA inh: qHTS for Inhibitors of TGF-b: Confirmation of Cherry Picks; shares compounds with TGFb inhibitor; HepG2 CAGA-GFP TGF-b reporter, GFP fluorescence, 18 h; cells stimulated with TGF-beta, 500 pg/mL; Potency, µM (series often up to 46.1 µM), for inactives: at the highest dose activity, negative = inhibition, usual class: inhibitors; 1,600 compounds, 63% hits; AID 720534, 2013; note: potency is the fitted concentration of half-maximal effect; % is set by controls: 0 for no effect and ±100 for the full control effect; nearly all actives have a fitted effect of over 65% in size
HepG2 tox-2: qHTS for Inhibitors of TGF-b: Cytotox Counterscreen for Cherry Picks; shares compounds with TGFb inhibitor; HepG2 CAGA-GFP viability, ATP luminescence, 18 h; cells stimulated with TGF-beta, 500 pg/mL; Potency, µM (titrated, usually from 46.1 µM), without a hit: at the highest dose activity, negative = cytotoxicity, usual class: inhibitors; 1,600 compounds, 27% hits; AID 720535, 2013; note: potency is the fitted concentration of half-maximal effect; % is set by controls: 0 for no effect and ±100 for the full control effect; nearly all actives have a fitted effect of over 70% in size
CCL64 TGFb inh: qHTS for Inhibitors of TGF-b: CCL64 Cells Orthogonal Assay for Cherry Picks; shares compounds with TGFb inhibitor; CCL64 CAGA-GFP reporter, TGF-b stimulated, GFP fluorescence, 18 h; Potency, µM (top dose mostly 46.1 µM), without a hit: top-dose activity, negative = inhibition, most hits filed as inhibitors; 1,600 compounds, 41% hits; note: potency is the fitted concentration of half-maximal effect; nearly all actives have a fitted effect of over 65% in size
TGFb COP inh: qHTS for Inhibitors of TGF-b: Hit Validation in HepG2 Cells using COP promoter. shares compounds with TGFb inhibitor. 1,600 compounds, 3% hits. Potency, µM (titrated, usually from 46.1 µM), for inactives: at the highest dose activity, negative = inhibition, usual class: inhibitors. HepG2 COP-GFP TGF-b reporter, GFP fluorescence, 18 h; cells stimulated by added recombinant TGF-beta; note: potency is the fitted concentration of half-maximal effect; nearly all actives have a fitted effect of over 70% in size
* hit, by the source's call. A selection: hits, their analogues and other compounds. The true share with any hit is near 19%. Unless noted, calls come from the whole dose curve; as a rule, active = well fitted curve in the direction sought with a large enough effect; inconclusive = small, poorly fitted or top-dose-only effect, or another doubt; inactive = no such curve, though single readings can be large; an effect the other way counts as inactive or inconclusive.

Results for O=S(=O)(CC(CN1CCCCC1)N1CCCCC1)c1ccc2ccccc2c1 (stereo not drawn) ?
S-ASM inh: 2%; IL1B secr inh: -97*; DT40 TDP1 no CPT: 2.6µM*; HepG2 tox-1: 11µM*; TGFb inhibitor: 3.2µM*; TDP1 cell CPT: 5.2µM*; TGFb CAGA inh: 13µM*; HepG2 tox-2: 13µM*; CCL64 TGFb inh: inconclusive; TGFb COP inh: inconclusive

What do the screens show for `C(=C\c1ccccc1)/CN1CCN(C(c2cccs2)c2nnnn2Cc2ccccc2)CC1` (stereo not drawn)?
IL1B secr inh: -3; DT40 TDP1 no CPT: 21µM*; HepG2 tox-1: -9%; TGFb inhibitor: 11µM*; TDP1 cell CPT: inconclusive; TGFb CAGA inh: 16µM*; HepG2 tox-2: inconclusive; CCL64 TGFb inh: inconclusive; TGFb COP inh: 59%

Results for CCOc1ccc(CCN2C(=S)N([C@@H](CC(C)C)CN3CCCC3CN3C(=S)NC[C@@H]3Cc3ccc(O)cc3)C[C@@H]2Cc2ccccc2)cc1 (stereo partly drawn) ?
S-ASM inh: -18%; IL1B secr inh: inconclusive; DT40 TDP1 no CPT: inconclusive; HepG2 tox-1: -8%; TGFb inhibitor: inconclusive; TDP1 cell CPT: 16µM*; TGFb CAGA inh: inconclusive; HepG2 tox-2: -16%; CCL64 TGFb inh: inconclusive; TGFb COP inh: -3%

What do the screens show for `CC(C)c1ccccc1OCC(=O)NC1CCCc2ccccc21` (stereo not drawn)?
S-ASM inh: -5%; IL1B secr inh: -27; DT40 TDP1 no CPT: inconclusive; HepG2 tox-1: -8%; TGFb inhibitor: 16µM*; TDP1 cell CPT: inconclusive; TGFb CAGA inh: 18µM*; HepG2 tox-2: inconclusive; CCL64 TGFb inh: inconclusive; TGFb COP inh: 11%

How did Cc1c(Cl)cc(C(C)C)c(O)c1CN1CCOCC1 do in these assays?
S-ASM inh: 0%; IL1B secr inh: 7; DT40 TDP1 no CPT: -12%; HepG2 tox-1: -12%; TGFb inhibitor: 5%; TDP1 cell CPT: -21%

Results for CCn1nc([N+](=O)[O-])c(C(C#N)c2nc3cc(C(F)(F)F)ccc3s2)c(Cl)c1=O (stereo not drawn) ?
S-ASM inh: -11%; IL1B secr inh: -97*; DT40 TDP1 no CPT: 23µM*; HepG2 tox-1: -100%; TGFb inhibitor: 0.35µM*; TDP1 cell CPT: 15µM*; TGFb CAGA inh: 3.3µM*; HepG2 tox-2: 8.2µM*; CCL64 TGFb inh: 5.2µM*; TGFb COP inh: -29%

What do the screens show for `CC(C)c1nn2c(=O)cc(CSc3ccccc3NC(=O)c3ccccc3F)nc2s1`?
S-ASM inh: -4%; IL1B secr inh: 10; DT40 TDP1 no CPT: -25%; HepG2 tox-1: -30%; TGFb inhibitor: -6%; TDP1 cell CPT: inconclusive

What do the screens show for `Cc1ccc(NC(=O)c2sccc2C)nc1`?
S-ASM inh: 0%; IL1B secr inh: 0; DT40 TDP1 no CPT: -11%; HepG2 tox-1: -51%; TGFb inhibitor: 7%; TDP1 cell CPT: inconclusive

Results for CCOc1ccc(CCN2C(=S)N([C@@H](CC(C)C)CN3CCCC3CN3C(=S)NC[C@@H]3Cc3ccc(O)cc3)C[C@@H]2Cc2ccc(O)cc2)cc1 (stereo partly drawn) ?
S-ASM inh: inconclusive; IL1B secr inh: -71*; DT40 TDP1 no CPT: 6.5µM*; HepG2 tox-1: 13µM*; TGFb inhibitor: 7.1µM*; TDP1 cell CPT: 6.5µM*; TGFb CAGA inh: 21µM*; HepG2 tox-2: inconclusive; CCL64 TGFb inh: 13µM*; TGFb COP inh: 53%

How did CC(C)C[C@H]1CNC(=S)N1C[C@H]1CCCN1C[C@H](Cc1ccccc1)N1C[C@H](Cc2ccc(O)cc2)N(CCc2ccccc2)C1=S do in these assays?
IL1B secr inh: -28; DT40 TDP1 no CPT: 13µM*; HepG2 tox-1: -9%; TGFb inhibitor: 7.1µM*; TDP1 cell CPT: 23µM*; TGFb CAGA inh: 12µM*; HepG2 tox-2: -24%; CCL64 TGFb inh: inconclusive; TGFb COP inh: 12%

Results for O=C(Oc1c(CN2CCOCC2)cc(Cl)c2cccnc12)c1ccccc1 ?
S-ASM inh: 0%; IL1B secr inh: inconclusive; DT40 TDP1 no CPT: inconclusive; HepG2 tox-1: 2.8µM*; TGFb inhibitor: 2.8µM*; TDP1 cell CPT: inconclusive; TGFb CAGA inh: -6%; HepG2 tox-2: inconclusive; CCL64 TGFb inh: inconclusive; TGFb COP inh: 4%

Results for Cc1ccccc1CC1(CO)CCCN(C(=O)c2ccoc2)C1 (stereo not drawn) ?
IL1B secr inh: 18; DT40 TDP1 no CPT: inconclusive; HepG2 tox-1: 4%; TGFb inhibitor: 6%; TDP1 cell CPT: inconclusive

Results for CC(C)(C)n1ncc2c(=O)n(Cc3cccc(C#N)c3)cnc21 ?
HepG2 tox-1: -32%; TGFb inhibitor: -3%
